Measured values as given in PubChem BioAssay (Tox21).
Records with an inconclusive call do not appear. Entries that show only a call come without a potency. The source made the active and inactive calls. The call rests on the fitted dose curve; in most records, active means well fitted activation curve with a large enough effect in the signal ratio in the repeat runs, with a control signal flat (not every such curve was filed as active); inconclusive means weak or mixed curves; inactive means flat fitted curve, though single readings scatter; the % refers to the signal ratio.

Experiment: qHTS assay for small molecule activators of the heat shock response signaling pathway (AID 743210)
Conditions: HeLa HSE-bla reporter, beta-lactamase ratio, 5 h; series mostly up to 62.6 µM
Source text: U.S. Tox21 Program National Center for Advancing Translational Sciences [NCATS] NIH Chemical Genomics Center [NCGC] U.S. Environmental Protection Agency [EPA] National Institutes of Environmental Health Sciences [NIEHS] National Toxicology Program [NTP] U.S. Food and Drug Administration [FDA] Tox21 Assay Overview: Various chemicals, environmental and physiological stress conditions may lead to the activation of heat shock response/ unfolded protein response (HSR/UPR). There are three heat shock transcription factors (HSFs) (HSF-1, -2, and -4) mediating transcriptional regulation of the human HSR. To identify the compounds that activate HSR signaling, HSE-bla HeLa cell line (Invitrogen, Carlsbad, CA, USA) containing a beta-lactamase reporter gene under the control of the heat shock response elements was used to screen the Tox21 10K compound library.
Tox21 Assay Protocol Summary: The CellSensor HSE-bla HeLa cells (Invitrogen, Carlsbad, CA, USA) were dispensed at 1500 cells/6uL/well into 1536-well black wall/clear bottom plates using a Multidrop combi (Thermo Fisher Scientific, Waltham, MA) dispenser. After the assay plates were incubated at 37 C and 5% CO2 overnight, 23 nL of compounds dissolved in DMSO, positive controls or DMSO only was transferred to the assay plate by a Pintool station (Kalypsys, San Diego, CA). The plates were incubated at 37 C for 5 h. After 1 uL of LiveBLAzerTM B/G FRET substrate was added using a Flying Reagent Dispenser (Beckman Coulter, Indianapolis, IN, USA), the plates were incubated at room temperature for 2.5 h, and fluorescence intensity was measured by an Envision plate reader (PerkinElmer, Shelton, CT).

| Compound | Potency |
| --- | --- |
| COc1ccccc1OCC(O)COC(N)=O (stereo not given) | inactive |
| O=C(O)CN(CCN(CC(=O)O)CC(=O)O)CCN(CC(=O)O)CC(=O)O | inactive |
| O=[N+]([O-])c1nccn1CO[C@@H](CO)[C@H](O)CO | inactive |
| CC(C)NCC(O)COc1ccc(CCOCC2CC2)cc1 (stereo not given) | inactive |
| CN(C)C(=O)NC1(c2ccccc2)CCN(CCC[C@]2(c3ccc(Cl)c(Cl)c3)CCCN(C(=O)c3ccccc3)C2)CC1 | inactive |
| C1CSCCS1 | inactive |
| CCCCNc1ccc(C(=O)OCCN(CC)CC)cc1 | inactive |
| OCC(CBr)(CBr)CBr | inactive |
| CC1CN(c2ccccc2)NC1=O (stereo not given) | inactive |
| Cc1nnc(SCC2=C(C(=O)O)N3C(=O)[C@@H](NC(=O)Cn4cnnn4)[C@H]3SC2)s1 | inactive |
| Nc1cccc(S(=O)(=O)O)c1 | inactive |
| CC1=CC(=O)CC(C)(C)C1=O | inactive |
| CCC(=O)O[C@]1(C(=O)SCF)[C@H](C)C[C@H]2[C@@H]3C[C@H](F)C4=CC(=O)C=C[C@]4(C)[C@@]3(F)[C@@H](O)C[C@@]21C | inactive |
| CC/C=C\CCOC(=O)C(C)C | inactive |
| O=C1CCC(C2CCCCC2)CC1 | inactive |
| OCCN(CCO)CCN(CCO)CCO | inactive |
| Nc1ccc2ccccc2c1S(=O)(=O)O | inactive |
| CN(CC1(C)CCCO1)S(=O)(=O)c1ccc(Cl)c(S(N)(=O)=O)c1 (stereo not given) | inactive |
| CCCCCCOc1ccc(N)cc1 | inactive |
| CCOC(=O)CS | inactive |

| Compound | Potency |
| --- | --- |
| CC(C)Nc1nc(N)nc(Cl)n1 | inactive |
| CC(C)C[C@H](NC(=O)OCC1c2ccccc2-c2ccccc21)C(=O)O | inactive |
| NS(=O)(=O)c1cc(-c2nn[nH]n2)c(NCc2cccs2)cc1Cl | inactive |
| O=Cc1ccc(F)c(Br)c1 | inactive |
| CC(=O)Nc1ccc(C)c(Cl)c1 | inactive |
| O=C(O)[C@@H]1CSCN1 | inactive |
| COc1ccccc1N1CCN(CCCNc2cc(=O)n(C)c(=O)n2C)CC1 | inactive |
| CCOC(=O)C(Br)c1ccccc1 (stereo not given) | inactive |
| CCCCCCCCCC#N | inactive |
| OCc1ccccc1O | inactive |
| CCC/C=C/CO | inactive |
| CC(C)OC(C)C | inactive |
| CCNCCO | inactive |
| CC1=NN(c2cc(Cl)c(S(=O)(=O)O)cc2Cl)C(=O)C1N=Nc1ccc(S(=O)(=O)O)cc1 (stereo not given) | inactive |
| Oc1ccccc1C=NCc1ccccc1 | inactive |
| CCCNC(C)C(=O)Nc1c(C)csc1C(=O)OC (stereo not given) | inactive |
| O=C(O)c1cccc(Cl)c1Cl | inactive |
| CS(=O)(=O)c1ccc([C@@H](O)[C@@H](CF)NC(=O)C(Cl)Cl)cc1 | inactive |
| NCCCN1CCN(CCCN)CC1 | inactive |
| Cc1c(-c2ccccc2)oc2c(C(=O)OCCN3CCCCC3)cccc2c1=O | inactive |
